The structures appear in SMILES notation. Hit rate of the full screen: of about 16,000 compounds, about 4,000 (25%) were called active. Not shown: some 26% with an inconclusive outcome. Only a sample is shown. A number with no mark means an inactive call. Calls come from the whole dose curve; as a rule, active = well fitted curve in the direction sought with a large enough effect; inconclusive = small, poorly fitted or top-dose-only effect, or effect the other way; inactive = no such curve, though single readings can be large or run the other way.
% is set by controls: 0 for no effect and ±100 for the full control effect.

Cytochrome P450 2C9 (Homo sapiens), sequence (P11712 whole entry, looked up): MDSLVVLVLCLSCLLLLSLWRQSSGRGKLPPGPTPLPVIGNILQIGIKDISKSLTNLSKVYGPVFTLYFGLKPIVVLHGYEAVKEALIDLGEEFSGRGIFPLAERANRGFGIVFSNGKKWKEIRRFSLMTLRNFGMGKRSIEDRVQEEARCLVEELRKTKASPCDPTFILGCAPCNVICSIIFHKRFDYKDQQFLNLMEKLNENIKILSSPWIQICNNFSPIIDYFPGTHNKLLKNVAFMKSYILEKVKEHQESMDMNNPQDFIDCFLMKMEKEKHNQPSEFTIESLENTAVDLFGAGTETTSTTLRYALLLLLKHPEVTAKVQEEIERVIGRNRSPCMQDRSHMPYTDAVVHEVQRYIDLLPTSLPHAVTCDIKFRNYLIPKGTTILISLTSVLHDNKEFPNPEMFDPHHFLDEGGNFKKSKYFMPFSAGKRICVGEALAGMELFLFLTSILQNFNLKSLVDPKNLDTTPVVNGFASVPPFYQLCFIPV

This assay has as its target Cytochrome P450 2C9 (Homo sapiens) (UniProt P11712). As to the kind of experiment: Cytochrome panel assay with activity outcomes. The note with it: recombinant CYP, pro-luciferin dealkylation, luminescence, p450-cyp2c9; series mostly up to 57.1 µM; activity, negative = inhibition: at the top concentration.
The AC50 is the concentration giving half of the maximal activity seen. Regarding `CC(C)c1ccc2nc3sc(C(=O)N4CCc5ccccc5C4)c(N)c3cc2c1`, the AC50 was 4.47 µM (active).

In the case of `COc1ccc(C2=Nc3cccc4cccc(c34)N2)cc1`, the “activity, negative = inhibition” value is -5.7%.

For `CN(C)Cc1ccccc1-c1cc(N(C)Cc2ccco2)ncn1`, the activity, negative = inhibition is -3.1% [at 2.29 µM].

With `CN(C)c1ncc2nc(CCc3ccccc3)c(=O)n(CCC#N)c2n1`, the AC50 was 15.8 µM (active).

For `Cn1c2c(c(=O)n(C)c1=O)C(C(F)(F)F)(C(F)(F)F)N=C(c1ccc(Cl)cc1)N2`, the AC50 is 2 µM (active).

On to `COCCn1c(=O)c(-c2cccs2)nc2cnc(N3CCN(C)CC3)nc21`, for which the “activity, negative = inhibition” value was -17.1%.

For the compound `CN(C)S(=O)(=O)Oc1ccsc1C(=O)Nc1cccc(Cl)c1`, the AC50 was 8.91 µM (active).

As for `c1ccc(CCc2nc(-c3ccccc3)no2)cc1`, the AC50 result was “inactive”.

Regarding `Cc1cc(OC(=O)c2ccccc2Br)cc(=O)n1C`, the AC50 entry is “inactive”.

For the compound `COc1ccc2nc(SCC(=O)NN)cc(C)c2c1`, the “activity, negative = inhibition” value is 12.8%.

As to `CC1=C(CC(=O)O)c2cc(F)ccc2/C1=C\c1ccc(S(C)(=O)=O)cc1`, the AC50 result is “inactive”.

`C[C@@H]1CN2[C@H](c3ccc(Br)cc3)[C@H](C)CC[C@H]2C(=O)O1`: the activity, negative = inhibition is -3.17% [at 11.4 µM].

Regarding `CCNc1ncc2nc(CCc3ccccc3)c(=O)n(Cc3cccc(OC)c3)c2n1`, the “activity, negative = inhibition” value was -28.8%.

In the case of `CCn1c2ccccc2c2cnc(N=CN(C)C)c(C#N)c21`, the AC50 was 14.1 µM (active).

For `COc1ccc2c(c1)c(CC(=O)OCC(=O)O)c(C)n2C(=O)c1ccc(Cl)cc1`, the activity, negative = inhibition was -5.28% [at 25.6 µM].

As to `O=C(c1cccc(F)c1)N1CCC2(CC1)CN(Cc1ccccc1)C2`, the “activity, negative = inhibition” value was -9.48%.

As to `COc1ccc(C(=O)Nc2nc3c(s2)Cc2cc(OC)ccc2-3)cc1`, the AC50 was 5.62 µM (active).

For `O=C(O)c1ccc(Nc2ccnc3cc(Cl)ccc23)cc1O`, the “activity, negative = inhibition” value was -1.26% [at 11.4 µM].

`CC1(C)CC(=O)C(CCC(=O)c2ccccc2)C(C)(C)N1` (centres undefined): the “activity, negative = inhibition” value is -16.3%.

On to `C[N+]1(C)CCc2cc(O)c(O)cc2[C@H]1Cc1ccc(O)c(O)c1`, for which the activity, negative = inhibition is 6.54% [at 11.4 µM].

Consider `CN(C)c1ccc(-c2cncnc2NCCN2CCOCC2)cc1`, for which the activity, negative = inhibition is 1.82% [at 2.29 µM].

On to `N#CCCn1c(=O)c(-c2ccc(F)cc2)nc2cnc(Oc3cccc(Cl)c3)nc21`, for which the AC50 entry is “inactive”.

For the compound `Cc1ccc(N=Nc2c(N)[nH]n3c(=O)c4c(nc23)CCCC4)cc1`, the AC50 was 10 µM (active).

Regarding `CC(/C=N\NC(=O)Cn1c(C)nc2ccccc21)=C\c1ccccc1`, the AC50 is 2.82 µM (active).

Regarding `C[C@]12CC[C@H]3c4ccc(O)cc4CC[C@@H]3[C@H]1C/C(=N/O)[C@H]2O`, the activity, negative = inhibition is 21.3% [at 11.4 µM].

For the compound `CCOC(=O)C1C(=O)NC(C)C1c1ccccc1` (centres undefined), the “activity, negative = inhibition” value is -20.7%.

In the case of `COC(=O)[C@@H]1O[C@@H](SCCN)[C@@H](O)[C@H](O)[C@H]1O`, the activity, negative = inhibition is 15% [at 11.4 µM].

Regarding `CCOc1ccc(CNC(=O)C2CC(=O)N(C3CCCC3)C2)cc1OC` (centres undefined), the “activity, negative = inhibition” value is 2.04%.

On to `CC(C)(C)c1ccc(C(=O)NCCC(=O)NCc2ccco2)cc1`, for which the concentration at half-maximal activity (AC50) is 2.24 µM (active).

With `Cc1noc(C)c1-c1nccc(NCc2cccs2)n1`, the activity, negative = inhibition was -12.6% [at 2.29 µM].

As to `C#CCN1C(C)=C(C(=O)OC)[C@@H](c2cccc([N+](=O)[O-])c2)C(C(=O)OCC)=C1C`, the AC50 was 0.316 µM (active).

Consider `COc1ccc(-c2cc(C(=O)Nc3nc4c(C)cccc4s3)c3ccccc3n2)cc1OC`, for which the AC50 was 2.51 µM (active).

For the compound `NC(N)=N/N=C\c1ccc(O)c(C(=O)O)c1`, the activity, negative = inhibition is 2.83% [at 11.4 µM].

With `O=S(=O)(c1ccccc1)N1CCC2(CCN(C(c3ccccc3)c3ccccc3)CC2)CC1`, the half-maximal activity concentration (AC50) is 0.501 µM (active).

Regarding `COc1ccc(-c2ccc3c(n2)CCCN3C[C@H](O)CN2CCCc3nc(C)c(C)cc32)cc1`, the concentration at half-maximal activity (AC50) was 3.98 µM (active).

In the case of `O=c1c(-c2ccc(Cl)cc2)nc2cnc(N3CCOCC3)nc2n1CCc1ccccc1`, the “activity, negative = inhibition” value is 9.02%.

Consider `OCCN1CCOCCOCCN(CCO)CCN(CCO)CC1`, for which the AC50 entry is “inactive”.

On to `COc1cccc(Cn2c(=O)c(-c3cn(C)c4ccccc34)nc3cnc(N4CCNCC4)nc32)c1`, for which the concentration at half-maximal activity (AC50) was 20 µM (active).

With `CC(C)=NO[C@@H](C)c1cc(-c2c(C)cc(C)cc2C)no1`, the activity, negative = inhibition is -0.976% [at 11.4 µM].

For the compound `O=C(O)c1ccccc1C(=O)Nc1ccc(S(=O)(=O)Nc2nccs2)cc1`, the activity, negative = inhibition was -19.3% [at 25.6 µM].

With `CCN(CC)C(=O)CSc1nnc(C2CCCCC2)o1`, the “activity, negative = inhibition” value is 7.48%.

`N#Cc1ccc(CN2CCC3(CC2)CCN(C(=O)c2ccncc2)CC3)cc1`: the “activity, negative = inhibition” value is -1.7%.

`COc1ccc(/C=C2\N=C(SC)N(C)C2=O)cc1`: the AC50 is 25.1 µM (active).

For the compound `CCCOc1ccc(OCCNC2CCCC2)cc1`, the “activity, negative = inhibition” value is -7.53%.

In the case of `C=CCn1cc(Cl)c(=O)n(CC=C)c1=O`, the “activity, negative = inhibition” value was -24.2%.

For `CCc1ccc(C(C(=O)NCc2ccc(OC)cc2)N(CCOC)C(=O)Cc2cccs2)cc1` (centres undefined), the concentration at half-maximal activity (AC50) is 10 µM (active).

Take `Cc1ccc(S(=O)(=O)N[C@H]2COC(=O)C/C=C\[C@@H](C)[C@H](NS(=O)(=O)c3ccc(C)cc3)COC(=O)[C@H](C)NC(=O)C/C=C\[C@H]2C)cc1`: the activity, negative = inhibition was 15.4% [at 11.4 µM].

On to `CC(=O)N1CCN(c2nc(C)nc3sc4c(c23)CCC(C)C4)CC1` (centres undefined), for which the concentration at half-maximal activity (AC50) is 14.1 µM (active).

Consider `Cc1ccc(OCCNC(=O)c2cc(-n3cnnc3)ccc2Cl)cc1C`, for which the AC50 is 11.2 µM (active).

`Cn1c(=O)c2[nH]c(/N=N\N3CCN(CCO)CC3)nc2n(C)c1=O`: the activity, negative = inhibition was 4.93% [at 11.4 µM].

Consider `CC(=O)N1CCC2(CCCN(c3cccc(-c4ccccc4)c3)C2)CC1`, for which the AC50 was 12.6 µM (active).

As for `c1ccc2c(N3CCOCC3)nc(-c3ccoc3)nc2c1`, the activity, negative = inhibition was 11.8% [at 2.29 µM].

Turning to `Cc1cc(C)n2nc(SCN3C(=O)c4ccccc4C3=O)nc2n1`, the “activity, negative = inhibition” value is -0.785%.

`O=C(c1cc(C(F)(F)F)cc(C(F)(F)F)c1)N1CCC2(CC1)CN(c1ccncc1)C2`: the concentration at half-maximal activity (AC50) was 3.98 µM (active).

With `CS(=O)(=O)N1CCC2(CCCN(c3ccncc3)C2)CC1`, the AC50 is 0.0794 µM (active).

For `CCCc1nnc(SCC(=O)N2CCCCC2)n1CC1CCCO1` (centres undefined), the “activity, negative = inhibition” value is 16.6%.

As to `N[C@@H](CSC(=O)c1ccccc1)C(=O)O`, the activity, negative = inhibition is 18.3% [at 11.4 µM].

As to `OC[C@@H]1O[C@@H](O)[C@H](N=Cc2ccc3c(c2)OCO3)[C@@H](O)[C@@H]1O`, the activity, negative = inhibition was 12.1% [at 11.4 µM].

On to `Cc1cc(C)n(-c2nc3ccccc3c(=O)n2OCc2ccc(Cl)cc2)n1`, for which the AC50 is 5.62 µM (active).

In the case of `CC(=NCC(=O)O)c1ccccc1`, the activity, negative = inhibition was 2.4% [at 11.4 µM].

`CON/C=C(\C=Nc1ccccc1)c1ncc(C(F)(F)F)cc1Cl`: the AC50 was 7.94 µM (active).

For the compound `Cc1cnc(CNc2ncncc2-c2ccccc2CN(C)C)cn1`, the activity, negative = inhibition is 20.8% [at 2.29 µM].

`OC[C@@H]1O[C@@H](n2cnc3c(NC4CCCC4)ncnc32)[C@@H](O)[C@H]1O`: the “activity, negative = inhibition” value is 12.1%.

Regarding `CCc1cc2c(nc1CC)CCN(CC/C(C)=N/O[C@@H]1O[C@H](COC(C)=O)[C@H](OC(C)=O)[C@H](OC(C)=O)[C@H]1OC(C)=O)C2`, the activity, negative = inhibition was 1.56% [at 11.4 µM].

On to `Cc1ccc(-n2c(SCC(=O)NCc3ccco3)nc3sc4c(c3c2=O)CC(C)(C)SC4)cc1`, for which the half-maximal activity concentration (AC50) was 2.24 µM (active).

For the compound `Cc1ccc(NCCC(=O)c2ccc(Cl)c(Cl)c2)cc1`, the “activity, negative = inhibition” value was -17.4%.

With `Clc1ccccc1-c1ccc2ncnc(NCCN3CCOCC3)c2c1`, the activity, negative = inhibition was 24.6% [at 2.29 µM].

Regarding `CCc1ccc(NC(=O)CS(=O)CC(=O)NCCCc2ccccc2)cc1` (centres undefined), the AC50 was 0.794 µM (active).

Take `COC(=O)c1c(NC(C)=O)sc(Cc2ccccc2)c1C`: the AC50 was 10 µM (active).

For the compound `C/C(=C\C1CCCCC1)C(NC(=O)c1ccc(C(F)(F)F)cc1)c1ccc(-c2ccccc2)cc1` (centres undefined), the “activity, negative = inhibition” value is 17.2%.

Turning to `Cc1ccc(S(=O)(=O)NC(=O)CSc2nc3ccccc3s2)cc1`, the AC50 was 2.51 µM (active).

Take `CC(CO)(CO)Nc1ncnc2ccccc12`: the activity, negative = inhibition was 15.3% [at 11.4 µM].

Consider `c1ccc(-c2nc(NCc3cccnc3)c3ccccc3n2)cc1`, for which the AC50 was 3.55 µM (active).

Take `COc1ccc2[nH]cc(CCNc3cc(-c4cccc(C#N)c4)ncn3)c2c1`: the activity, negative = inhibition is -22.1% [at 2.29 µM].

For the compound `O=C(Nc1cccc(F)c1)N1CC[C@@]2(CCCN(C(=O)c3cc(C(F)(F)F)cc(C(F)(F)F)c3)C2)C1`, the “activity, negative = inhibition” value was 6.64%.

In the case of `CCN(CC)C(=O)c1ccc(O)c(OC)c1`, the activity, negative = inhibition is 3.47% [at 25.6 µM].

In the case of `CN(C)C(=O)/N=N\C(=O)N(C)C`, the “activity, negative = inhibition” value was -6.5%.

For the compound `CCOC(=O)C1=C(C)NC(=O)N[C@@H]1c1coc2cc(C)cc(C)c2c1=O`, the activity, negative = inhibition was -14.5% [at 11.4 µM].

Consider `COc1ccc(CCC(C)Nc2cccc(F)c2)cc1` (centres undefined), for which the AC50 is 12.6 µM (active).

For the compound `Cn1c(CC(=O)Nc2ccc(Cl)c(Cl)c2)nnc1SCC(=O)N1CCN(c2ccccc2)CC1`, the AC50 was 5.62 µM (active).

In the case of `CC(=O)OCCCN1c2ccccc2Nc2nnc(-c3ccccc3)cc21`, the AC50 is 1.78 µM (active).

For `CC(C)=CCC/C(C)=C/CO/N=C1/[C@H]2O[C@@H]2[C@@H](O)[C@H]2[C@H]1CCn1c(=O)n(-c3ccccc3)c(=O)n12`, the “activity, negative = inhibition” value is 6.87% [at 11.4 µM].

Consider `CCCN1CNC(=S)N(c2cccc(C)c2C)C1`, for which the “activity, negative = inhibition” value is 16.7%.

`N#CCCn1c(=O)c(-c2cccs2)nc2cnc(Nc3ccccc3)nc21`: the “activity, negative = inhibition” value is 2.54%.

For `C[C@@H](C(=O)NCc1cccc2ccccc12)[C@H]1C[C@]1(C)[C@H](NC(=O)OCc1ccccc1)c1ccccc1`, the AC50 was 3.16 µM (active).

For `COc1ccc(CNc2ncncc2-c2ccccc2C(F)(F)F)c(OC)c1`, the activity, negative = inhibition is -25.4% [at 2.29 µM].

Take `O=C(C(NS(=O)(=O)c1cccs1)c1ccccc1)N1CCN(c2ccccc2)CC1` (centres undefined): the half-maximal activity concentration (AC50) is 8.91 µM (active).

Regarding `O[C@@H](c1cc(C(F)(F)F)nc2c(Cl)cc(Cl)cc12)[C@@H]1CCCCN1`, the activity, negative = inhibition is 0.514% [at 11.4 µM].

Take `OCCNCCCOc1cccc(Cl)c1Cl`: the “activity, negative = inhibition” value is -17.8%.

As to `CCc1ccc(NC(=O)C2CCN(S(=O)(=O)c3c(C)[nH]c(=O)[nH]c3=O)CC2)cc1`, the “activity, negative = inhibition” value was -27.8%.

For `COc1ccc(COC(=O)N/N=C2/C[C@@H](O)[C@@H](O)[C@@H]3[C@@H]4C(=O)N([C@@H](C)c5ccccc5)C(=O)[C@H]4CC[C@H]23)cc1`, the activity, negative = inhibition was 0.0971% [at 11.4 µM].

Consider `N=C(N)C(N=Nc1ccccc1)C(=N)N` (centres undefined), for which the activity, negative = inhibition was 11.9% [at 11.4 µM].

In the case of `CN(C)C(=O)c1ccc(-c2ccc3ncnc(NCc4cccs4)c3c2)cc1`, the “activity, negative = inhibition” value was 8.22% [at 2.29 µM].

For the compound `O=C(c1ccc(F)cc1)C1CCN(C(=S)Nc2ccccc2)CC1`, the AC50 was 8.91 µM (active).

Source of the values: PubChem BioAssay AID1851 (National Center for Advancing Translational Sciences (NCATS), 2009).
